Results on 17 compounds are retold here after ChEMBL document CHEMBL2218924, “A broad activity screen in support of a chemogenomic map for kinase signalling research and drug discovery” (Biochem J, 2013).

The structures appear in SMILES notation.

The target of experiment [1] is T1, Phosphorylase b kinase gamma catalytic chain, liver/testis isoform (Homo sapiens) (UniProt P15735).
T1 sequence (whole entry): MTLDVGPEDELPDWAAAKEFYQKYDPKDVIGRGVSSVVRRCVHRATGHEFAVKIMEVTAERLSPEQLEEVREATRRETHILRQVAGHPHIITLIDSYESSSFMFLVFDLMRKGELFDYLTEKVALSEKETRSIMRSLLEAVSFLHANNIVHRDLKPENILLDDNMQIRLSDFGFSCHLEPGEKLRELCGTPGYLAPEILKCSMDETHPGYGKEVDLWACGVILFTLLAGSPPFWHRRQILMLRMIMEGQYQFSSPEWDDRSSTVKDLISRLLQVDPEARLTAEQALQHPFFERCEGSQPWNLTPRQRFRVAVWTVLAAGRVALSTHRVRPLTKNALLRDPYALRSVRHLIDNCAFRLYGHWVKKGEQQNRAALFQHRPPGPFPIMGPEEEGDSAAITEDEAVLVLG
The following applies: at 1 µM.

The target in experiment [2] is T1, Phosphorylase b kinase gamma catalytic chain, liver/testis isoform (Homo sapiens). The following applies: at 10 µM.
The target in experiment [3] is Serine/threonine-protein kinase pim-1 (Homo sapiens) (UniProt P11309). The following applies: at 1 µM.
Serine/threonine-protein kinase pim-1 (Homo sapiens), sequence (P11309 whole entry, looked up): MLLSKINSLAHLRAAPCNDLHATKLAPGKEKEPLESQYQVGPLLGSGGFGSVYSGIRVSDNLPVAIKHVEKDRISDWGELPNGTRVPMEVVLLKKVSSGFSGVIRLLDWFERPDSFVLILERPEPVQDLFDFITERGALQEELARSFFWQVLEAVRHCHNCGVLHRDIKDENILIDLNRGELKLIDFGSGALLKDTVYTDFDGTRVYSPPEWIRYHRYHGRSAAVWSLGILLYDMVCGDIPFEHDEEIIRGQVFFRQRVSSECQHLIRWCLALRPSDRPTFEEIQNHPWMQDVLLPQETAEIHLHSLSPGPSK
Experiment [4] shares this target. The following applies: at 10 µM.
Experiment [5] concerns the target Serine/threonine-protein kinase pim-2 (Homo sapiens) (UniProt Q9P1W9). The following applies: at 1 µM.
For experiment [6] the target is unchanged. The following applies: at 10 µM.
Experiment [7] deals with Serine/threonine-protein kinase pim-3 (Homo sapiens) (UniProt Q86V86). The following applies: at 1 µM.
For experiment [8] the target is unchanged. The following applies: at 10 µM.
For experiment [9], the target named is Serine/threonine-protein kinase PLK1 (Homo sapiens) (UniProt P53350). The following applies: at 1 µM.
Serine/threonine-protein kinase PLK1 (Homo sapiens), sequence (P53350 whole entry): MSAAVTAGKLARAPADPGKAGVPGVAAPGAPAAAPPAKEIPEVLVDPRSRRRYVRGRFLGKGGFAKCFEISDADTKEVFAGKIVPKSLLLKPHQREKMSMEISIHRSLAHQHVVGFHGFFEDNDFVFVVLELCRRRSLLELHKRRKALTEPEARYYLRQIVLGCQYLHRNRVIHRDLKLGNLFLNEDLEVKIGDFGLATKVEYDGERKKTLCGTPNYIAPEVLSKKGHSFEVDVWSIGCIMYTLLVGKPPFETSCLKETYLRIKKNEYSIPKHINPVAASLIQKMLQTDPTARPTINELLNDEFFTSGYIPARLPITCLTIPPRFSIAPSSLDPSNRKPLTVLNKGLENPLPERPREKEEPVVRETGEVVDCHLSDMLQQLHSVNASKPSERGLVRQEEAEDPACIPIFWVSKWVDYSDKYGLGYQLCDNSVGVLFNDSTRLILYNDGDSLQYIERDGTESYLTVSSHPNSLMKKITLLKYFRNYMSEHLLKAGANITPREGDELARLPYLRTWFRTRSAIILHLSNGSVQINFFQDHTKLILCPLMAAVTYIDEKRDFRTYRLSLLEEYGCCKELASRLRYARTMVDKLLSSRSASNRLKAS
For experiment [10] the target is unchanged. The following applies: at 10 µM.
The target in experiment [11] is Serine/threonine-protein kinase PLK3 (Homo sapiens) (UniProt Q9H4B4). The following applies: at 1 µM.
Serine/threonine-protein kinase PLK3 (Homo sapiens), sequence (Q9H4B4 whole entry, looked up): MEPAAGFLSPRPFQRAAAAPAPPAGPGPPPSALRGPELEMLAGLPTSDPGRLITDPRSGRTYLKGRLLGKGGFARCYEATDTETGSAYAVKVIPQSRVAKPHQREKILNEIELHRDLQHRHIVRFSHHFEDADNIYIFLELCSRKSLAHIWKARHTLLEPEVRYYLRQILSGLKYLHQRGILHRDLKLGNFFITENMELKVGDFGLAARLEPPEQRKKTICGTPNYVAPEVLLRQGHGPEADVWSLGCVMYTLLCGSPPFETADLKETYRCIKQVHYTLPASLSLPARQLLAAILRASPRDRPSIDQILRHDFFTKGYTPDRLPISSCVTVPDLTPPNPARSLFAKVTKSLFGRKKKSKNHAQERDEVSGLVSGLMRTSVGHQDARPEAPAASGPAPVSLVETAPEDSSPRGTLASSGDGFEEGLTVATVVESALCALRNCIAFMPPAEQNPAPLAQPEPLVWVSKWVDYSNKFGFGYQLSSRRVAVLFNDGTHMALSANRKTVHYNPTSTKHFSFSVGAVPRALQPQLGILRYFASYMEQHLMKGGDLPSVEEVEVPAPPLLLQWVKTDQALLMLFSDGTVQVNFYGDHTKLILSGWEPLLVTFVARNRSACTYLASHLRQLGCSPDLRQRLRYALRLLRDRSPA
Experiment [12] has the same target. The following applies: at 10 µM.
Experiment [13] addresses Protein-tyrosine kinase 2-beta (Homo sapiens) (UniProt Q14289). The following applies: at 1 µM.
Experiment [14] shares this target. The following applies: at 10 µM.
The target in experiment [15] is Receptor-interacting serine/threonine-protein kinase 2 (Homo sapiens) (UniProt O43353). The following applies: at 1 µM.
For experiment [16] the target is unchanged. The following applies: at 10 µM.
Experiment [17] addresses T2, cAMP-dependent protein kinase catalytic subunit PRKX (Homo sapiens) (UniProt P51817).
T2 sequence (whole entry): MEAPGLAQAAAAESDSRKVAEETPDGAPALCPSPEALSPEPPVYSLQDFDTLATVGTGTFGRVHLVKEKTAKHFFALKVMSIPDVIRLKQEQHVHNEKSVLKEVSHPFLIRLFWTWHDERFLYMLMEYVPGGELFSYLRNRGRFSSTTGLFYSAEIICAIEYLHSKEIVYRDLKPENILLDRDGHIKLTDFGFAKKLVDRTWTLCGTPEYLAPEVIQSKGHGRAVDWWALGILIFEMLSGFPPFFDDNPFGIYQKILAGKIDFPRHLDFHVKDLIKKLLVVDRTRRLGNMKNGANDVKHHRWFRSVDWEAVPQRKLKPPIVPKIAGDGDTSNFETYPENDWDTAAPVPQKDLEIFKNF
The following applies: at 1 µM.

Experiment [18] has as its target T2, cAMP-dependent protein kinase catalytic subunit PRKX (Homo sapiens). The following applies: at 10 µM.
The target of experiment [19] is Rho-associated protein kinase 1 (Homo sapiens) (UniProt Q13464). The following applies: at 1 µM.
Rho-associated protein kinase 1 (Homo sapiens), sequence (Q13464 2-1354 limits assumed): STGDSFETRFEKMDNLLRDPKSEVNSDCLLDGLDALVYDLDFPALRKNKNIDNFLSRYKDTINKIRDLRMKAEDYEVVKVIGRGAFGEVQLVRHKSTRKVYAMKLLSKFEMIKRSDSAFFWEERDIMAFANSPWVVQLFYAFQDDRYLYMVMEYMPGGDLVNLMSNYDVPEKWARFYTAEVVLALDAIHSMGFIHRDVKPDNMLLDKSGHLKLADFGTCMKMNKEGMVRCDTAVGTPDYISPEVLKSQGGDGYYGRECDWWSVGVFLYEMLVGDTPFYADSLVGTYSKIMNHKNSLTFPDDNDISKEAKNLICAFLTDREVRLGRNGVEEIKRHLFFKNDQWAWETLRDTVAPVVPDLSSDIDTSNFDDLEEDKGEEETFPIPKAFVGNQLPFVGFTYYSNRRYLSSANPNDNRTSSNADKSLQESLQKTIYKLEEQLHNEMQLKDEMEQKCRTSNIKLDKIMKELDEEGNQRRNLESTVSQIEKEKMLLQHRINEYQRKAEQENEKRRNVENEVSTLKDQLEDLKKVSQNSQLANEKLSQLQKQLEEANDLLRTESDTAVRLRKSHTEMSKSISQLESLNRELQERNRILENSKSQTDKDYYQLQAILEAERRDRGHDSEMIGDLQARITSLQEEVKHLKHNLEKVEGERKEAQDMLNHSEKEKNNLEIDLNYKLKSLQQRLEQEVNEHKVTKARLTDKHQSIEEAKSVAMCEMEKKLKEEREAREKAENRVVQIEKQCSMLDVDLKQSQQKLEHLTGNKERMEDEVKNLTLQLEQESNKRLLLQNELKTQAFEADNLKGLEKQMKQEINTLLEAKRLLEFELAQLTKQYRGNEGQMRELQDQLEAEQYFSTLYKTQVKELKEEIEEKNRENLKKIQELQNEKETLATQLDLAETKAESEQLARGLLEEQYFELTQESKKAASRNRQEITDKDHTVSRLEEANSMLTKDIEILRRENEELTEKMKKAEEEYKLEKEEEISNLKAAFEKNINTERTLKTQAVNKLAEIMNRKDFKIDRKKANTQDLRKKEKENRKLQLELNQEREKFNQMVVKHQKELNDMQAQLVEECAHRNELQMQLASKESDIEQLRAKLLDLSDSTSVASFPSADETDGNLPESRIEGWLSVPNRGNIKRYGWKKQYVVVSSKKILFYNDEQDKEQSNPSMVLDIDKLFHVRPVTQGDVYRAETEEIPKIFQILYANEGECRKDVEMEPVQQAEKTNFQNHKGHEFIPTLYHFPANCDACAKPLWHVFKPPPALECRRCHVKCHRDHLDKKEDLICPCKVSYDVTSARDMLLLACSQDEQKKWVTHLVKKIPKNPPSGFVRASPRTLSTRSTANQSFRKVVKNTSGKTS
Experiment [20] has the same target. The following applies: at 10 µM.

Serine/threonine-protein kinase pim-2 (Homo sapiens), sequence (Q9P1W9 whole entry, looked up): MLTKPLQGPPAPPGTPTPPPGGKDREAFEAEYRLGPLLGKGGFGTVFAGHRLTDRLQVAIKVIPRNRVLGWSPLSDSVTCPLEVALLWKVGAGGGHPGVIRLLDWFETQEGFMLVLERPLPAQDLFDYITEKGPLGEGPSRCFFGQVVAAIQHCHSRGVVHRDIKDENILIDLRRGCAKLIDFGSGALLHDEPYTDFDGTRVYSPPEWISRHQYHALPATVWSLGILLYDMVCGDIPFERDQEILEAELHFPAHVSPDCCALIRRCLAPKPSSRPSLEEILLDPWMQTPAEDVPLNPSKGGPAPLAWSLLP
Protein-tyrosine kinase 2-beta (Homo sapiens), sequence (Q14289 whole entry, looked up): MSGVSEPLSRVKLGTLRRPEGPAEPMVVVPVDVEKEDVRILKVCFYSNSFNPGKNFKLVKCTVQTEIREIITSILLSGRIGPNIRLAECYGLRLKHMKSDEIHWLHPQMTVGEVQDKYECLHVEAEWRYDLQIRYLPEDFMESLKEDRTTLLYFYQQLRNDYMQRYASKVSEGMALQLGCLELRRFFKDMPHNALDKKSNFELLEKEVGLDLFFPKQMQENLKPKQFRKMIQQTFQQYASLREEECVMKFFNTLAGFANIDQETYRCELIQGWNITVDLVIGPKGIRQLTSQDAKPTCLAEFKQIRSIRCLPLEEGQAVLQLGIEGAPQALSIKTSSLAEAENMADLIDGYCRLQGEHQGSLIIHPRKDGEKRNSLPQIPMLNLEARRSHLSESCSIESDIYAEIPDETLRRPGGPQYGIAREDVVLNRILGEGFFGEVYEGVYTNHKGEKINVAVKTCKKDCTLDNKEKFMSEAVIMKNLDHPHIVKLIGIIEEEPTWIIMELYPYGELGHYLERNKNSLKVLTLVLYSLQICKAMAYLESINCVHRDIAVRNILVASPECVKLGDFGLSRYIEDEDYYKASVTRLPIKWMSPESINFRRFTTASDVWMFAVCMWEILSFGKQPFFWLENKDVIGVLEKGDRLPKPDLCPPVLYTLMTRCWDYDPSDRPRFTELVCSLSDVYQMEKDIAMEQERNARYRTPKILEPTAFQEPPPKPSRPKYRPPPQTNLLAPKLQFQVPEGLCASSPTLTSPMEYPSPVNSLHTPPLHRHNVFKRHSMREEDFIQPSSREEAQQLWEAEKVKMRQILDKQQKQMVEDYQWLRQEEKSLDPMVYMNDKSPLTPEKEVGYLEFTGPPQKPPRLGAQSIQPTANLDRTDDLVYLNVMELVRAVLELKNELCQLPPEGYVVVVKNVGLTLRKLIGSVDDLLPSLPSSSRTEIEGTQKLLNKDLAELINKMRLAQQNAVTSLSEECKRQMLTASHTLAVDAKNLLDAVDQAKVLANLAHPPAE

One may read the residual activity as the signal under treatment as a percentage of the control signal. As for `O=C1Cc2c([nH]c3ccc(Br)cc23)-c2ccccc2N1`, the residual activity in [1] is 120%; in [2], 89%; in experiment [3], 75%; in experiment [4] it was 56%; in [5], 100%; in [6], 79%. For the same compound, the residual activity is 83% in experiment [7]; 79% in experiment [8]; 76% in experiment [9]; 75% in [10]; 95% (inactive) in experiment [11]; 83% in experiment [12]. The residual activity in experiment [13] was found to be 89%; in [14], 58%; in experiment [15], 49%; in [16], 22%.

As to `COc1ccc(CNC(=O)Nc2ncc([N+](=O)[O-])s2)cc1`, the residual activity was found to be 122% in experiment [1]; 107% in [2]; 116% in experiment [3]; 109% in [4]; 134% in experiment [5]; 135% in experiment [6]. The residual activity in [9] was determined as 64%; in experiment [10], 76%; in [17], 55%; in [18], 59%; in [13], 72%; in experiment [14] it was 77%. For the same compound, the figures for the residual activity in experiment [15] and in experiment [16] were 79% and 81%, respectively.

Regarding `O=C1Nc2ccccc2/C1=C\c1c(Cl)[nH]c2ccccc12`, the residual activity in experiment [1] amounted to 87%; in experiment [2] it was 87%; in [4], 26%; in experiment [5] it was 73%; in experiment [6], 16%; in experiment [9], 86%. The residual activity was found to be 75% in experiment [10]; 125% in [17]; 79% in [18]; 65% in experiment [14]; 84% in experiment [15]; 60% in experiment [16]. In [19], the residual activity was determined as 121%.

As for `O=c1cc(N2CCNCC2)oc2c(-c3ccccc3)cccc12`, the residual activity in experiment [1] was 84%; in experiment [2], 92%; in [3] it was 84%; in [4] it was 54%; in experiment [5], 100%; in [7], 88%. Moreover, the residual activity was 76% in [8]; 82% in experiment [9]; 55% in experiment [10]; 100% (inactive) in experiment [11]; 95% in [12]; 93% in [17]. In addition, the residual activity amounted to 87% in experiment [18], 96% in experiment [14], 97% in [15] and 82% in experiment [16].

Turning to `Nc1nc(Nc2ccc(S(N)(=O)=O)cc2)nn1C(=O)c1c(F)cccc1F`, the residual activity in experiment [1] was 100%; in [2] it was 107%; in experiment [3], 71%; in experiment [4], 52%; in [5] it was 99%; in experiment [6] it was 73%. For the same compound, the residual activity in experiment [7] amounted to 99%; in experiment [8], 102%; in experiment [13] it was 55%; in experiment [14], 14%; in [15], 62%; in [16], 41%. In addition, the residual activity amounted to 65% in [19] and 16% in experiment [20].

On to `N#Cc1c(NC(=O)c2cccc3ccccc23)sc2c1CCCC2`, for which the residual activity worked out at 77% in experiment [4]; 88% in experiment [7]; 85% in experiment [8]; 94% in experiment [9]; 78% in experiment [10]; 80% in experiment [17]. Also, the residual activity in experiment [18] worked out at 84%.

Take `COc1cc2c(cc1OC)-c1n[nH]c(Nc3cccc(F)c3)c1C2`: the residual activity in [3] was determined as 78%; in experiment [4], 112%; in [9], 65%; in experiment [10], 61%; in experiment [18] it was 101%; in experiment [13] it was 79%. Besides, the residual activity in experiment [14] was 32%; in experiment [15] it was 30%; in [16], 17%.

As for `O=S(=O)(NCCNC/C=C/c1ccc(Br)cc1)c1cccc2cnccc12`, the residual activity in experiment [5] turned out to be 139%; in experiment [6] it was 132%; in experiment [17], 0%; in experiment [18], 0%; in experiment [20], 29%.

Consider `c1ccc(-c2cnc(Nc3ccc(OCCN4CCCC4)cc3)s2)cc1`, for which the residual activity in experiment [2] came to 54%; in experiment [3], 113%; in experiment [4], 104%; in [5] it was 111%; in [6], 105%; in experiment [13], 105%. Besides, the residual activity was found to be 43% in experiment [14], 43% in experiment [15], 17% in experiment [16] and 110% in [20].

With `Fc1ccc(-c2nc3n(c2-c2ccncc2)CCS3)cc1`, the residual activity is 91% in experiment [3]; 73% in [4]; 128% in experiment [5]; 94% in experiment [7]; 98% in experiment [8]; 91% in experiment [9]. For the same compound, the residual activity was 82% in [10]; 100% (inactive) in experiment [11]; 95% in experiment [12]; 92% in [17]; 92% in experiment [18]; 65% in experiment [15]. Also, the residual activity in [16] came out at 24%; in [19], 123%.

As to `N#C/C(=C\c1ccc(O)c(O)c1)C(=O)NCc1ccccc1`, the residual activity in [3] came out at 74%; in experiment [4] it was 70%; in [9], 86%; in experiment [10], 64%; in experiment [12] it was 80%; in [18] it was 70%. Besides, the residual activity in experiment [13] was found to be 146%; in experiment [14] it was 101%; in [20] it was 123%.

In the case of `Oc1cccc(-c2nc(N3CCOCC3)c3oc4ncccc4c3n2)c1`, the residual activity in experiment [3] was 88%; in [4] it was 86%; in [7], 98%; in experiment [8], 98%; in [17] it was 96%; in experiment [18] it was 92%. For the same compound, the residual activity amounted to 142% in experiment [13]; 95% in [14]; 89% in experiment [15]; 86% in [16]; 123% in experiment [19]; 125% in experiment [20].

For the compound `O=C(Nc1ccc(Cl)cc1)c1ccccc1NCc1ccncc1`, the residual activity in experiment [5] was 132%; in experiment [6], 124%; in experiment [18] it was 50%; in experiment [13], 128%; in [14], 74%; in experiment [16], 78%.

As for `O=C(Nc1nc2ccccc2n1CCN1CCOCC1)c1cccc([N+](=O)[O-])c1`, the residual activity in experiment [5] came to 100%; in experiment [6], 78%; in [17] it was 108%; in [18], 86%; in experiment [13], 114%; in experiment [14] it was 86%. Further, the residual activity stood at 109% in experiment [19] and 106% in [20].

On to `Nc1n[nH]c2nc3ccccc3nc12`, for which the residual activity in experiment [3] was 124%; in [4], 87%; in experiment [5], 130%; in [6] it was 93%; in [7], 95%; in [8], 86%. Besides, the residual activity in [9] was 91%; in [10], 78%; in [11], 89% (inactive); in experiment [12], 83%; in experiment [17], 118%; in experiment [18], 84%. Further, the figures for the residual activity in experiment [14] and in experiment [15] were 92% and 94%, respectively.

Regarding `CCCCc1c(-c2ccc(O)cc2)[nH]c2nccnc12`, the residual activity in experiment [5] is 140%; in [9], 82%; in experiment [10] it was 87%; in experiment [11], 100% (inactive); in experiment [12], 100%; in [17] it was 93%. For the same compound, the residual activity in experiment [18] is 100%; in experiment [13], 54%; in [14] it was 26%; in experiment [15], 38%; in experiment [16] it was 30%.

Take `O=C1C(Cl)=C(N2C(=O)CCC2=O)C(=O)c2ccccc21`: the residual activity was 84% in experiment [3]; 82% in experiment [4]; 131% in experiment [5]; 99% in experiment [6]; 84% in experiment [7]; 84% in experiment [8]. Besides, the residual activity in [9] was 74%; in experiment [10] it was 85%; in [11], 96% (inactive); in [12], 93%; in experiment [17] it was 93%; in experiment [18] it was 92%. Moreover, the residual activity in experiment [13] was 91%; in [15], 92%; in experiment [16], 95%; in experiment [20] it was 88%.
